Hit rate of the full screen: of about 2,500 compounds, fewer than 10 were called active. Not all results are given here. A number with no mark means an inactive call.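 How the source made its calls: active means inhibition of at least 30% at 20 µM; inactive means the rest.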

This assay in a line: colorimetric readout interference by compounds, confirmation, artefact control for Scp-1 inhibitor project, biochemical, single concentration (AID 540313).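 Further: compounds added after enzyme reaction finished so only phosphate colour detection is probed; plate controls were DMSO wells with completed Scp-1 reaction for no effect and substrate wells lacking enzyme for full effect.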 Particulars: Colorimetric interference counterscreen, malachite green absorbance 630 nm; at 20 µM; stronger effect = higher value. On the technique in general: The purpose of a counterscreen is to sort out artefacts and off-target activity.
Take `O=c1c2cc(-c3ccccc3)sc2nc2n1N=C(c1cccs1)CS2`: the apparent inhibition (interference) was -15.6%.

`O=C(c1ccc(CS(=O)(=O)c2ccccc2)o1)N1CCN(c2ccccc2)CC1`: the apparent inhibition (interference) is -14.5%.

`Cc1ccc(C(=O)NNC(=O)c2cc3cc4ccccc4nc3s2)cc1`: the apparent inhibition (interference) was -12.3%.

`N#CC1=C(SCc2ccccc2)NC(=O)C(C#N)C12CCCC2` (stereo not drawn): the apparent inhibition (interference) is -3.5%.

For `COc1cccc2sc(N(CCCN(C)C)C(=O)C(c3ccccc3)c3ccccc3)nc12`, the apparent inhibition (interference) was -9.56%.

`CN(c1ccccc1)S(=O)(=O)c1ccc(Cl)c(C(=O)OCC(=O)NCc2ccco2)c1`: the apparent inhibition (interference) was -22.8%.

Turning to `Nn1cnnc1N/N=C/c1cc([N+](=O)[O-])c(Cl)cc1Cl`, the apparent inhibition (interference) was 2.55%.

Take `O=C(COC(=O)/C=C/c1ccc(Br)o1)Nc1cccc(S(=O)(=O)N2CCOCC2)c1`: the apparent inhibition (interference) is -18.6%.

As to `Cc1nnc(SCC(=O)Nc2ccc(S(=O)(=O)Nc3ccc(Cl)nn3)cc2)s1`, the apparent inhibition (interference) is -18.9%.

As to `O=C(COC(=O)CCC(=O)c1cccs1)NCc1ccco1`, the apparent inhibition (interference) is -8.73%.

For `COCCCNc1nc2ccccc2nc1NS(=O)(=O)c1ccc(F)cc1`, the apparent inhibition (interference) was -12.6%.

For the compound `O=S(=O)(Nc1ccccc1Cl)c1cccc2nsnc12`, the apparent inhibition (interference) was -11.2%.

For `CC(NC(=O)CC1SC(N)=NC1=O)c1ccccc1` (stereo not drawn), the apparent inhibition (interference) was -25.2%.

Consider `O=C(O)c1ccc(N/N=C/c2ccc3ncccc3c2)cc1`, for which the apparent inhibition (interference) is -19.2%.

For `ON=C1/C(=N\O)CC2(C/C1=N/O)OCCO2`, the apparent inhibition (interference) is -6.8%.

`O=C(Nc1cc(S(=O)(=O)N2CCCCC2)ccc1Cl)C1COc2ccccc2O1` (stereo not drawn): the apparent inhibition (interference) was -8.46%.

`Cc1nn(-c2cc(Cl)ccc2N)c(=O)c2ccccc12`: the apparent inhibition (interference) is -5.43%.

With `Cc1ccc(CN2CCN(c3ccccc3Cl)CC2)o1`, the apparent inhibition (interference) was -14.5%.

Consider `CN(CC(=O)Nc1cccc(F)c1)C(=O)C1CC(=O)N(CCc2ccccc2)C1` (stereo not drawn), for which the apparent inhibition (interference) was -6.79%.

Consider `COc1ccc(NC(=O)N(C)C[C@H]2Oc3ccc(NC(=O)C4CC4)cc3C(=O)N([C@H](C)CO)C[C@@H]2C)cc1`, for which the apparent inhibition (interference) is -15.3%.

Take `COc1ccc(Cl)cc1C=CC=NNC(=O)c1ccncc1`: the apparent inhibition (interference) is -8.46%.

For `Cc1ccc(S(=O)(=O)Nc2ccc3c(c2)C(=O)N([C@H](C)CO)C[C@@H](C)[C@@H](CN(C)C(=O)Nc2cccc4ccccc24)O3)cc1`, the apparent inhibition (interference) was -13.6%.

Turning to `C=C1c2cccc(OC)c2O[C@H](C(=O)OCC)[C@@H]1CCCCCC`, the apparent inhibition (interference) is -7.63%.

Consider `COc1cccc(CNS(=O)(=O)c2csc(C(N)=O)c2)c1`, for which the apparent inhibition (interference) was -12.8%.

Take `O=C(Nc1cccc(F)c1)[C@@H]1CCCN1`: the apparent inhibition (interference) is -5.98%.

Turning to `O=C(c1ccc2c(c1)OCO2)N1CCNc2ccccc2C1`, the apparent inhibition (interference) is -25.4%.

Consider `C[C@H](CO)N1C[C@H](C)[C@H](CN(C)C(=O)Nc2ccc(C(F)(F)F)cc2)Oc2c(NC(=O)c3ccncc3)cccc2C1=O`, for which the apparent inhibition (interference) is -21.4%.

As for `Cc1ccccc1NC(=O)CN1C(=O)N/C(=C\c2cccn2-c2cccc(C(=O)O)c2)C1=O`, the apparent inhibition (interference) is 6.13%.

As for `N#Cc1c(-c2cccs2)nc(SCC(=O)c2ccc(Br)cc2)[nH]c1=O`, the apparent inhibition (interference) was -20.8%.

`O=C(NNC(=O)c1ccc2ccccc2c1)c1ccc(Cl)cc1`: the apparent inhibition (interference) is -9.26%.

As for `N#Cc1ccc(C(=O)Nc2cccc3cccnc23)c(F)c1`, the apparent inhibition (interference) was -4.88%.

In the case of `Cc1ccc(S(=O)(=O)Nc2nc(C)cc(-n3nc(C)cc3C)n2)cc1`, the apparent inhibition (interference) was -5.43%.

Take `O=C(CN1CCN(S(=O)(=O)/C=C/c2ccccc2)CC1)NC(=O)NCc1ccco1`: the apparent inhibition (interference) was -17.5%.

In the case of `Cc1ccc(Cc2nnc(SCC(=O)Nc3ccc(C)cc3C)[nH]c2=O)cc1`, the apparent inhibition (interference) was -12.9%.

`O=C(Cn1cc(/C=N/NC(=O)c2cccc(C(F)(F)F)c2)c2ccccc21)Nc1ccc(F)cc1`: the apparent inhibition (interference) is -10.9%.

Consider `CC1=NNC(=O)C1CCC(=O)N/N=C\c1cccc(Cl)c1` (stereo not drawn), for which the apparent inhibition (interference) is -21.4%.

As for `CCCc1nc(-c2cc3cc(C)ccc3[nH]c2=O)no1`, the apparent inhibition (interference) is -14%.

`COc1cccc(NC(C)=[N+](C)CCNS(=O)(=O)c2ccc(Cl)cc2)c1`: the apparent inhibition (interference) was -6.24%.

Take `Cc1ccc(N=Cc2c(O)n(-c3nccs3)c(=O)c3ccccc23)c(C)c1`: the apparent inhibition (interference) was -22.5%.

Take `O=C(CN1CCN(c2ccc(Cl)cc2)CC1)c1ccccc1`: the apparent inhibition (interference) was -14.5%.

`O=C(Cn1nnc(-c2ccc3c(c2)OCO3)n1)NCc1ccco1`: the apparent inhibition (interference) was -12%.

As to `Cc1cc(/C=C2\SC(=O)N(C)C2=O)c(C)n1-c1cccc(C(=O)O)c1`, the apparent inhibition (interference) was -18.6%.

Take `Cc1c(CCC(=O)O)c(=O)oc2c(C)c(OCc3ccccc3Cl)ccc12`: the apparent inhibition (interference) is -5.7%.

In the case of `COc1ccc2[nH]c3c(C)c4cc[n+](C)cc4c(C)c3c2c1`, the apparent inhibition (interference) is -5.15%.

`NC(=O)NC(=O)CSc1nc2cc([N+](=O)[O-])ccc2n1-c1cccc(C(F)(F)F)c1`: the apparent inhibition (interference) was -5.7%.

Take `CCOc1ccccc1/C=c1\sc2nc(-c3ccco3)nn2c1=O`: the apparent inhibition (interference) is -22.1%.

As for `Cc1ccc(/C=C/C(=O)Nc2ccc([N+](=O)[O-])c(NC(=O)/C=C/c3ccc(C)o3)c2)o1`, the apparent inhibition (interference) is 2.53%.

Consider `COc1ccc(OC)c(NC(=O)CSc2nc(-c3ccccc3)cc(=O)[nH]2)c1`, for which the apparent inhibition (interference) is -14.8%.

Take `COc1ccc(OCC(=O)NNC(=O)c2ccc(-c3ccccc3)cc2)cc1`: the apparent inhibition (interference) is -11.5%.

In the case of `Cc1c([N+](=O)[O-])c(N)nn1C`, the apparent inhibition (interference) is 2.28%.

Turning to `O=C1NN(c2ccccc2)C(=O)/C1=C/c1ccc(-c2cccc(C(=O)O)c2)o1`, the apparent inhibition (interference) was 0.06%.

For `COc1ccc(/C=C/C(=O)OCC(=O)NC2CCCCCC2)cc1OC`, the apparent inhibition (interference) was 5.86%.

For `Cc1ccc(CCCOC(=O)C[N+]2(C)CCCC2)cc1`, the apparent inhibition (interference) is -20%.

On to `Cc1c(CCC(=O)O)c(=O)oc2cc(OCc3ccc(Br)cc3)ccc12`, for which the apparent inhibition (interference) was -11.7%.

`CC1CCN(c2ccc(S(=O)(=O)Nc3cc(C(=O)O)cc(C(=O)O)c3)cc2[N+](=O)[O-])CC1`: the apparent inhibition (interference) was -19.7%.

With `CC(=O)Nc1ccc(N2C(=O)CCC2=O)cc1C`, the apparent inhibition (interference) is -12.9%.

For `Cn1c(N)c(C(=O)COC(=O)c2ccc3ccccc3c2)c(=O)n(C)c1=O`, the apparent inhibition (interference) is -13.1%.

In the case of `N/C(=N\OC(=O)N1c2ccccc2Sc2ccccc21)c1ccc(Br)cc1`, the apparent inhibition (interference) was -18.1%.

Take `O=[N+]([O-])c1cc(S(=O)(=O)Nc2cccc(Cl)c2)ccc1N=Nc1c(O)[nH]c2ccccc12`: the apparent inhibition (interference) is -15.6%.

Regarding `CCOC(=O)C1CCCN(C(=O)CN(c2ccc(OC)cc2)S(=O)(=O)c2c(C)noc2C)C1` (stereo not drawn), the apparent inhibition (interference) was -13.4%.

With `C[n+]1ccc(C(=O)NCc2ccccc2)cc1`, the apparent inhibition (interference) is -18.9%.

For the compound `CCOC(=O)C1=C(C)c2ccccc2OC1(C)C(=O)OCC` (stereo not drawn), the apparent inhibition (interference) was -21.7%.

As to `O=C(CNC(=O)C(c1ccccc1)c1ccccc1)N/N=C\c1ccc2c(c1)OCO2`, the apparent inhibition (interference) was -8.18%.

On to `CCC(=O)Nc1ccccc1N1CCN(S(C)(=O)=O)CC1`, for which the apparent inhibition (interference) is -13.4%.

For the compound `C=Cc1ccc(C(=O)N2CCCC(CCC(=O)N3CCN(c4ccccn4)CC3)C2)cc1` (stereo not drawn), the apparent inhibition (interference) was -12.3%.

Regarding `CCc1ccc(NC(=O)CS(=O)CC(=O)NCCCc2ccccc2)cc1` (stereo not drawn), the apparent inhibition (interference) is -6.8%.

As for `O=C(CCS(=O)(=O)c1ccc(Br)cc1)NCCc1ccc(Cl)cc1`, the apparent inhibition (interference) was -10.1%.

As for `Cc1ccc(NC(=O)COc2ccc(/C=N\NC(=O)c3cccnc3)cc2)cc1C`, the apparent inhibition (interference) is -15.6%.

In the case of `O=C(CCNC(=O)c1ccccc1)NN=Cc1ccc(Br)o1`, the apparent inhibition (interference) is -15.3%.

As for `O=C(NN1C(=O)C2C3C=CC(O3)C2C1=O)c1ccccc1` (stereo not drawn), the apparent inhibition (interference) was -7.63%.

As for `COc1ccc(Cc2nnc(NC(=O)Cc3cccs3)s2)cc1`, the apparent inhibition (interference) is -7.35%.

With `CCCCSc1nnc(-c2ccc(C)cc2)o1`, the apparent inhibition (interference) is -17.8%.

`CSc1ccc(/C=N/NC(=O)c2cccc(Cl)c2)cc1`: the apparent inhibition (interference) is -14.2%.

Regarding `Cc1oc2c(C)c3oc(=O)c(CC(=O)N[C@@H](CC(C)C)C(=O)N[C@@H](Cc4ccccc4)C(=O)O)c(C)c3cc2c1C`, the apparent inhibition (interference) is -9.01%.

For the compound `O=C(c1cc2c(s1)CCC2)N1CCN(c2ccccc2)CC1`, the apparent inhibition (interference) is -15.9%.

Regarding `COc1ccc(S(=O)(=O)c2c[nH]c(=S)[nH]c2=O)cc1Cl`, the apparent inhibition (interference) was -5.98%.

Consider `COCCCn1c(Cc2csc(Nc3cccc(Cl)c3)n2)nnc1SCC(=O)OC1CCCCC1`, for which the apparent inhibition (interference) was -7.61%.

As to `C=CC1C(OC2OC(CO)C(O)C(O)C2O)OC=C(C(=O)OC)C1CC1CC(=O)CC(CC(=O)CCc2ccc(O)cc2)O1` (stereo not drawn), the apparent inhibition (interference) was -16.9%.

Consider `COC(=O)c1ccc(-c2c(-c3ccccc3)ncc3cc(OC)c(OC)cc23)cc1`, for which the apparent inhibition (interference) was -3.78%.

As to `CCOc1ccc2nc(N(CCCN(C)C)C(=O)c3ccc(C(=O)c4ccccc4)cc3)sc2c1`, the apparent inhibition (interference) was -0.21%.

Turning to `COc1cc(/C=C/C2=CC(C)(C)NC(=S)N2)cc(OC)c1OC`, the apparent inhibition (interference) was -12%.

On to `COC(=O)CNC(=O)C(CCSC)NC(C)=O` (stereo not drawn), for which the apparent inhibition (interference) is -13.1%.

For the compound `COc1cc(SC)ccc1C(=O)NNC(=O)C1COc2ccccc2O1` (stereo not drawn), the apparent inhibition (interference) was -1.3%.

As for `COC(=O)C[n+]1cccc2ccccc21`, the apparent inhibition (interference) is -9.28%.

For `CC1=NN(C(=O)CCc2ccccc2O)C(O)(C(F)(F)F)C1` (stereo not drawn), the apparent inhibition (interference) is -14%.

On to `Cc1c(Cl)cnc(NC(=O)COC(=O)c2ccc(S(=O)(=O)NCc3ccco3)cc2)c1Cl`, for which the apparent inhibition (interference) was -10.4%.

With `O=C(COc1ccc(-n2cnnn2)cc1)Nc1ccccc1Cl`, the apparent inhibition (interference) was -15.1%.

As for `COc1ccc(N2CCN(C(=O)CSc3nc4cc(OC)c(OC)cc4cc3C#N)CC2)cc1`, the apparent inhibition (interference) was -7.08%.
